Assay results reported in PubChem BioAssay (Tox21).
Several values for one entry are separate records, joined by “and”; a condition that tells them apart may be missing. Equal entries are not always repeated. Inconclusive results are not listed. A call without a number means that no potency is given here. Some compounds were tested as several samples or in several runs, with calls that do not always agree. Activity calls are given as the source filed them. Unless noted, calls come from the whole dose curve; as a rule, active = well fitted curve in the direction sought with a large enough effect in the repeat runs; inconclusive = weak or mixed curves; inactive = no such curve, though single readings can be large; an effect the other way counts as inactive or inconclusive.

Experiments:
[1] = molecular target: Progesterone receptor (Homo sapiens) (UniProt P06401); experiment: qHTS assay to identify small molecule agonists of the progesterone receptor (PR) signaling pathway (AID 1346784; calls by dose curve; note: nearly all actives have a fitted effect of over 30% in size; note: potency is the fitted concentration of half-maximal effect); conditions: PR-UAS-bla HEK293T, beta-lactamase FRET ratio, 16 h; series mostly up to 92.4 µM
Method in brief: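 Cells (PR-UAS-bla HEK 293T, GripTite) were plated in assay medium containing 2% charcoal-stripped FBS and incubated 6 hr. Test compounds in DMSO were added for 16 hr at 37C. FRET substrate was then loaded for 2 hr at room temperature before fluorescence reading.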

[2] = molecular target: Progesterone receptor (Homo sapiens) (UniProt P06401); experiment: qHTS assay to identify small molecule antagonists of the progesterone receptor (PR) signaling pathway (AID 1346795; active = well fitted inhibition curve with a large enough effect in the signal ratio in the repeat runs, not every such curve was filed as active; the % refers to the signal ratio; note: potency is the fitted concentration of half-maximal effect); conditions: PR-UAS-bla HEK293T, beta-lactamase FRET ratio, 16 h; series mostly up to 92.4 µM
Method in brief: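 Antagonist mode: compounds tested against 1 nM (final) promegestone stimulation in HEK293T cells expressing PR-UAS-bla reporter, 16 hr at 37C, 5% CO2; beta-lactamase activity detected via B/G FRET substrate after 2 hr at room temperature.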

[3] = qHTS assay to identify small molecule antagonists of the progesterone receptor (PR) signaling pathway - cell viability counter screen (AID 1346798); conditions: PR-UAS-bla HEK293T viability, CellTiter-Glo luminescence, 16 h; series mostly up to 92.4 µM; note: nearly all actives have a fitted effect of over 50% in size; note: potency is the fitted concentration of half-maximal effect
Method in brief: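 Counter screen for cytotoxicity: viability of PR-UAS-bla HEK293T cells was measured with CellTiter-Glo luminescence following 16 hr compound exposure in the presence of R5020.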

[4] = qHTS assay to identify small molecule agonists of the progesterone receptor (PR) signaling pathway - cell viability counter screen (AID 1346799; calls by dose curve; note: nearly all actives have a fitted effect of over 45% in size; note: potency is the fitted concentration of half-maximal effect); conditions: PR-UAS-bla HEK293T viability, CellTiter-Glo luminescence, 16 h; series mostly up to 92.4 µM
Method in brief: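 Cells (PR-UAS-bla HEK293T) are plated at 3,000/well in 2% charcoal-stripped FBS medium, rested 6 hr, dosed and incubated 16 hr at 37C. CellTiter-Glo is then added and luminescence measured after 30 min at room temperature.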

[5] = qHTS assay to identify small molecule antagonists of the TGF-beta/Smad signaling pathway - cell viability counter screen (AID 1346824); conditions: SBE-bla HEK293T viability, CellTiter-Glo luminescence; series mostly up to 76.8 µM; note: nearly all actives have a fitted effect of over 50% in size; note: potency is the fitted concentration of half-maximal effect
Method in brief: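 SBE-bla HEK 293T cells were plated overnight at 37 C, then given compounds in DMSO plus TGF-beta1 (added as 0.25 ng/mL solution) for 5 hr. After the bla read, CellTiter-Glo was added to the same wells and luminescence read after 30 min at room temperature.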

[6] = qHTS assay to identify small molecule agonists of the TGF-beta/Smad signaling pathway - cell viability counter screen (AID 1346829); conditions: SBE-bla HEK293T viability, CellTiter-Glo luminescence, 5 h; series mostly up to 76.8 µM; note: nearly all actives have a fitted effect of over 45% in size; note: potency is the fitted concentration of half-maximal effect
Method in brief: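 Luminescence from CellTiter-Glo, read after a 30 min room-temperature incubation, gives cell viability of SBE-bla HEK 293T cells treated 5 hr with compounds at 37 C.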

[7] = qHTS assay to identify small molecule agonists of the TGF-beta/Smad signaling pathway (AID 1346859; active = well fitted activation curve with a large enough effect in the signal ratio in the repeat runs, not every such curve was filed as active; the % refers to the signal ratio); conditions: SBE-bla HEK293T, TGF-beta/Smad beta-lactamase reporter, 5 h; series mostly up to 76.8 µM
Method in brief: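 Reporter line: HEK 293T with stably integrated SBE-controlled beta-lactamase. Compound exposure lasts 5 hr at 37 C and 5% CO2; substrate loading follows for 2 hr at room temperature, with emission read at 460 and 530 nm.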

[8] = molecular target: Thyrotropin-releasing hormone receptor (Homo sapiens) (UniProt P34981); experiment: qHTS assay to identify small molecule antagonists of the thyrotropin-releasing hormone receptor (TRHR) signaling pathway (AID 1346877; active = well fitted inhibition curve with a large enough effect in the repeat runs, not every such curve was filed as active); conditions: TRHR-HEK293, TRH-induced calcium fluorescence, antagonist mode; series mostly up to 51.3 µM
Method in brief: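 Screening used HEK293 cells engineered with TRHR, with a brief 5 min room-temperature compound exposure preceding addition of TRH to 1 nM. The read-out was kinetic calcium-dye fluorescence, concentration-response from 15 doses in triplicate.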

[9] = molecular target: Thyrotropin-releasing hormone receptor (Homo sapiens) (UniProt P34981); experiment: qHTS assay to identify small molecule agonists of the thyrotropin-releasing hormone receptor (TRHR) signaling pathway (AID 1346891; calls by dose curve;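 note: HEK293 cells expressing TRHR with calcium dye readout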); conditions: TRHR-HEK293 calcium fluorescence, agonist mode; series mostly up to 57.6 µM
Method in brief: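 Cells: TRHR-Hek293, seeded and incubated 18 h. Dye loading: 2 h at 37 °C. Compound added from DMSO stock by pin tool. Read-out: kinetic calcium fluorescence over 3 min.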

[10] = Human pregnane X receptor (PXR) small molecule agonists, qHTS cell viability counter screen (AID 1346977); conditions: PXR-Luc HepG2 viability, CellTiter-Fluor, 24 h; series mostly up to 92.4 µM; note: nearly all actives have a fitted effect of over 50% in size; note: potency is the fitted concentration of half-maximal effect
Method in brief: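 Cytotoxicity counter screen run in the same wells as the PXR luciferase assay, using PXR-Luc HepG2 cells in charcoal-stripped serum medium. Viability: CellTiter-Fluor fluorescence after 24hr compound treatment.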

[11] = Caspase-3/7 induction in HepG2 cells by small molecules, qHTS assay (AID 1346978); conditions: HepG2 caspase-3/7 activation, Caspase-Glo luminescence, 17 h; series mostly up to 92.4 µM; note: nearly all actives have a fitted effect of over 15% in size; note: potency is the fitted concentration of half-maximal effect
Method in brief: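 Wild-type HepG2 cells (2,000/well) were settled 5 h at 37 C, 5% CO2, then exposed to compounds in DMSO for 17 h. Caspase-3/7 activity was read by luminescence 30 min after adding Caspase-Glo 3/7 reagent at room temperature.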

[12] = Caspase-3/7 induction in CHO-K1 cells by small molecules, qHTS cell viability counter screen (AID 1346979); conditions: CellTiter-Fluor fluorescence, 17 h; series mostly up to 92.4 µM; note: nearly all actives have a fitted effect of over 35% in size; note: potency is the fitted concentration of half-maximal effect
Method in brief: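 Cytotoxicity counter screen run in parallel with the caspase-3/7 assay: CHO-K1 cells, 16hr compound treatment at 37C, then CellTiter-Fluor for 1hr before fluorescence reading.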

[13] = Caspase-3/7 induction in CHO-K1 cells by small molecules, qHTS assay (AID 1346980); conditions: CHO-K1 caspase-3/7 induction, Caspase-Glo luminescence, 17 h; series mostly up to 92.4 µM; note: nearly all actives have a fitted effect of over 15% in size
Method in brief: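 Wild-type cells were seeded at 1,500 per well and settled 5 hr at 37 C, 5% CO2, then exposed to DMSO-dissolved compounds for 17 hr. Caspase-Glo 3/7 reagent was added, and luminescence was read after 30min at room temperature.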

[14] = Caspase-3/7 induction in HepG2 cells by small molecules, qHTS cell viability counter screen (AID 1346981); conditions: CellTiter-Fluor fluorescence, 17 h; series mostly up to 92.4 µM; note: nearly all actives have a fitted effect of over 30% in size; note: potency is the fitted concentration of half-maximal effect
Method in brief: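 Multiplexed with the caspase-3/7 assay: HepG2 cells, 16 hr compound treatment, CellTiter-Fluor viability detection by fluorescence.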

[15] = molecular target: Nuclear receptor subfamily 1 group I member 2 (Homo sapiens) (UniProt O75469); experiment: Human pregnane X receptor (PXR) small molecule agonists, qHTS assay (AID 1346982); conditions: PXR-Luc HepG2, CYP3A4 luciferase reporter, 24 h; series mostly up to 92.4 µM; note: nearly all actives have a fitted effect of over 35% in size; note: potency is the fitted concentration of half-maximal effect
Method in brief: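 We seeded PXR-Luc HepG2 cells in assay medium containing 5% charcoal-stripped FBS, added compounds 5 hr later, incubated 24 hr, and read luminescence with ONE-Glo reagent.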

[16] = molecular target: Acetylcholinesterase (Homo sapiens) (UniProt P22303); experiment: Acetylcholinesterase (AChE) small molecule antagonists: enzyme-based qHTS assay (AID 1347397; calls by dose curve; note: nearly all actives have a fitted effect of over 55% in size); conditions: Potency: AChE enzyme activity inhibition; series mostly up to 115 µM
Method in brief: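 Recombinant human AChE, dispensed at 50 mU/mL, was preincubated with Tox21 10K compounds or DMSO vehicle for 30 min at room temperature. DTNB plus acetylthiocholine was then added, and thiocholine was measured colorimetrically after a further 10 min.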

[17] = molecular target: Acetylcholinesterase (Homo sapiens) (UniProt P22303); experiment: Acetylcholinesterase (AChE) small molecule antagonists: colormetric cell-based qHTS assay (AID 1347395; calls by dose curve; note: nearly all actives have a fitted effect of over 30% in size; note: potency is the fitted concentration of half-maximal effect); conditions: SH-SY5Y cells AChE activity, colorimetric (Ellman); series mostly up to 115 µM
Method in brief: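 Cells (SH-SY5Y, 2,000 per well) are seeded and left overnight at 37 C. Compound is added for 30 min, then DTNB and acetylthiocholine for a further 90 min at 37 C before absorbance-based thiocholine detection.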

[18] = molecular target: Nuclear receptor subfamily 1 group I member 2 (Rattus norvegicus) (UniProt Q9R1A7); experiment: Rat pregnane X receptor (rPXR) activation by small molecules, qHTS assay (AID 1346983); conditions: rPXR luciferase reporter cells, One-Glo luminescence, 24 h; max activation: stronger effect = higher value; note: nearly all actives have a fitted effect of over 20% in size
Method in brief: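 Cell-based rPXR luciferase reporter assay, 2,000 cells per well, rested 5hr at 37 C before compound addition in DMSO, then 24 hr at 37 C. One-Glo reagent was added and luminescence read after 30 min at room temperature.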

[19] = molecular target: Nuclear receptor subfamily 1 group I member 2 (Homo sapiens) (UniProt O75469); experiment: CYP3A4 induction through human pregnane X receptor (PXR) by small molecules, qHTS assay (AID 1346984); conditions: DPX-2 HepG2 PXR, CYP3A4-luciferin luminescence, 24 h; series mostly up to 46.1 µM; note: nearly all actives have a fitted effect of over 40% in size
Method in brief: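 qHTS, concentration-response format: HepG2 DPX-2 line, PXR/CYP3A4-luc. Exposure 24 h, 37C. Substrate Luciferin-IPA 3uM final, 3 h. Detection One-Glo, 30 min RT.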

Sequence of Acetylcholinesterase (Homo sapiens) (P22303 whole entry, looked up): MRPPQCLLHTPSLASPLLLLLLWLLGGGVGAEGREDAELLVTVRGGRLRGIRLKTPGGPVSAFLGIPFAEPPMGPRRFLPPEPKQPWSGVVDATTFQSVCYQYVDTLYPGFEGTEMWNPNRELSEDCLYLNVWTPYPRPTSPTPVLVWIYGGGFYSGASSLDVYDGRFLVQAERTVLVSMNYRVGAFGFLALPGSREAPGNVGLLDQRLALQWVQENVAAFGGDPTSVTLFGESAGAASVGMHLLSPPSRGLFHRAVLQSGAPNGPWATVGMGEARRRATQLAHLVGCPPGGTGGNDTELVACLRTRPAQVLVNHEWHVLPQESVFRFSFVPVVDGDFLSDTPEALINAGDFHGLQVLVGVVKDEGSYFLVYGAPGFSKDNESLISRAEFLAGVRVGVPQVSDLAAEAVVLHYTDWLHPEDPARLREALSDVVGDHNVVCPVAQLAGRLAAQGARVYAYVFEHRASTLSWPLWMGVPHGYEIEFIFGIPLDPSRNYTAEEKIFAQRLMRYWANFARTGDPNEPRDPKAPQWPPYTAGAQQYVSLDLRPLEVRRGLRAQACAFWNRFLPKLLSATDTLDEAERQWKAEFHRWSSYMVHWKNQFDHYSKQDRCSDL
Sequence of Thyrotropin-releasing hormone receptor (Homo sapiens) (P34981 whole entry, looked up): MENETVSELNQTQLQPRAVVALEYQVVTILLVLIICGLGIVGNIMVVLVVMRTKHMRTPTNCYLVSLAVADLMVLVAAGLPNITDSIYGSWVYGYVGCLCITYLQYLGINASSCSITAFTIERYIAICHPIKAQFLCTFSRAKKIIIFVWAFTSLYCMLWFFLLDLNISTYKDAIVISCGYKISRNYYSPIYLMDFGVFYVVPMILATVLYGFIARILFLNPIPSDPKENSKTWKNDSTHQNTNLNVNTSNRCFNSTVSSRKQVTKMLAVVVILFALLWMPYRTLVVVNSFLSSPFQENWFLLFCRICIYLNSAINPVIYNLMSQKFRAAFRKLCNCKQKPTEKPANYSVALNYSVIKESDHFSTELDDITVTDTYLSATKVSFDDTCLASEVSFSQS
Sequence of Nuclear receptor subfamily 1 group I member 2 (Homo sapiens) (O75469 whole entry, looked up): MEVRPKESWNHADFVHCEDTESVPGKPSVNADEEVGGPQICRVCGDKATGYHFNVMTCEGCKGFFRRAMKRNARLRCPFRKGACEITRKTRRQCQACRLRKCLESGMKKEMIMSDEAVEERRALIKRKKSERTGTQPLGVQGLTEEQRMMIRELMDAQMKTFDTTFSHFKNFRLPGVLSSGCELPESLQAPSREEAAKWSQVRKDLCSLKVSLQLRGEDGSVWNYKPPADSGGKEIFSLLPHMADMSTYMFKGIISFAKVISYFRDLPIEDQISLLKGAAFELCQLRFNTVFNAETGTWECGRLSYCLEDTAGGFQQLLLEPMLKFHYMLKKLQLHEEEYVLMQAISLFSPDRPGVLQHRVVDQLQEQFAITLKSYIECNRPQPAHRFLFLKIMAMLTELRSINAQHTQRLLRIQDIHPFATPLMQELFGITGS
Sequence of Progesterone receptor (Homo sapiens) (P06401 whole entry, looked up): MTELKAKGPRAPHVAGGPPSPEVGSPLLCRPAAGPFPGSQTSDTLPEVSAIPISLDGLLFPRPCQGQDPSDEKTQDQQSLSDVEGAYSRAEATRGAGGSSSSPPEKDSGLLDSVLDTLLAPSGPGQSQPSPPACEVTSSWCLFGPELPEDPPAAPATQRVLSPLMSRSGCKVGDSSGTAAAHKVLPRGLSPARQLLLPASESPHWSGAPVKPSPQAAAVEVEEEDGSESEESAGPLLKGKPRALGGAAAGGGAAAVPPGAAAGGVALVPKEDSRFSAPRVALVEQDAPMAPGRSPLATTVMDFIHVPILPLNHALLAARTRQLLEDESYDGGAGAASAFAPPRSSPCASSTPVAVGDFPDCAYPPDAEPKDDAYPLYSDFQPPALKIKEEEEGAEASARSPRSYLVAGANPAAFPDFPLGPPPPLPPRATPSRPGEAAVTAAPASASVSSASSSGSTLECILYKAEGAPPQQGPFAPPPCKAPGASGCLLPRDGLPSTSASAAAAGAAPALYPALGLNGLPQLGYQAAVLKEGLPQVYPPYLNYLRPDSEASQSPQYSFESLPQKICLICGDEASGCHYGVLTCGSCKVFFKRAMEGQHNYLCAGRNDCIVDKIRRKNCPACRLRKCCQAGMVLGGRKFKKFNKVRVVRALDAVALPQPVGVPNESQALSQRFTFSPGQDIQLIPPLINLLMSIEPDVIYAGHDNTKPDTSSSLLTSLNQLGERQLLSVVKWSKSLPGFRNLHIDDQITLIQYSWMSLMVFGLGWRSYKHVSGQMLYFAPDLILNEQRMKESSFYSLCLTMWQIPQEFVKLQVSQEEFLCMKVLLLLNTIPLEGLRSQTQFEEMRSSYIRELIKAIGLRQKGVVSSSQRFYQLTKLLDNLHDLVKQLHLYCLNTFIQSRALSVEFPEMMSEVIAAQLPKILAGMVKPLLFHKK
Sequence of Nuclear receptor subfamily 1 group I member 2 (Rattus norvegicus) (Q9R1A7 whole entry, looked up): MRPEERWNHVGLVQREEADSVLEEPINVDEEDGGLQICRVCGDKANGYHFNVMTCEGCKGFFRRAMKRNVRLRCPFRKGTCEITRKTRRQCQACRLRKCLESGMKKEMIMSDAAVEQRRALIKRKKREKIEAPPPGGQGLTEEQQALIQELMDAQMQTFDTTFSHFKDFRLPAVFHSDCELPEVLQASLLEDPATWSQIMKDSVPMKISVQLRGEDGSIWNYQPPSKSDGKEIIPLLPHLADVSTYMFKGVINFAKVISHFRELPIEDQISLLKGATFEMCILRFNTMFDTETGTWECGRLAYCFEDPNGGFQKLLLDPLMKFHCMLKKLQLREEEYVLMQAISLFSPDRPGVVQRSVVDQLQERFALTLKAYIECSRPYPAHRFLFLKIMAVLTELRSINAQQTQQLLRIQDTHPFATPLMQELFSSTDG

Compound | Potency [1] | Potency [2] | Potency [3] | Potency [4] | Potency [5] | Potency [6] | outcome [7] | Potency [8] | Potency [9] | Potency [10] | Potency [11] | Potency [12] | Potency [13] | Potency [14] | Potency [15] | Potency [16] | Potency [17] | max activation [18] | Potency [19]
ClCBr | inactive | inactive | inactive | inactive | inactive | inactive | inactive | inactive | inactive | inactive | inactive | inactive | inactive | inactive | inactive | inactive |  |  | 
COc1cnc(OC)n2nc(NS(=O)(=O)c3c(OCC(F)F)cccc3C(F)(F)F)nc12 | inactive | inactive | inactive | inactive |  | inactive | inactive | inactive | inactive | inactive | inactive | inactive | inactive | inactive | inactive | inactive | inactive |  | 
CC1CCCC1 | 53.6 µM (active) | inactive | inactive | inactive | inactive | inactive |  | inactive | inactive | inactive | inactive | inactive | inactive | inactive | inactive | inactive | inactive |  | 
O=C(Nc1ccc(F)cc1F)c1cccnc1Oc1cccc(C(F)(F)F)c1 | inactive | inactive | inactive |  | inactive | inactive | inactive | inactive | inactive | inactive | inactive | inactive | inactive | inactive | 4.24 µM (active) | inactive | inactive |  | 
[O]=[Cr][O][Cr]=[O] | inactive | inactive | inactive |  | inactive | inactive | inactive | inactive | inactive | inactive | inactive | inactive | inactive | inactive | inactive | inactive | inactive |  | 
O=c1c2ccccc2c(=O)c2c1cc(Cl)c1[nH]c3c([nH]c12)c(Cl)cc1c(=O)c2ccccc2c(=O)c13 | inactive | inactive | inactive |  | inactive | inactive | inactive | inactive | inactive | inactive | inactive | inactive | inactive | inactive | inactive | inactive | inactive |  | 
CN(C)C(=S)SSC(=S)N(C)C | inactive | 0.135 µM (active) | 170 nM (active) and 386 nM (active) and 266 nM (active) | 344 nM (active) and 298 nM (active) | 19.2 µM (active) and 43.6 µM (active) and 26.8 µM (active) | 34.2 µM (active) and inactive | inactive |  |  | 447 nM (active) and 486 nM (active) and 422 nM (active) | 851 nM (active) and 864 nM (active) and 668 nM (active) | 240 nM (active) and 344 nM (active) and 298 nM (active) |  | 26.9 µM (active) and 19.3 µM (active) and 15 µM (active) | inactive | inactive | 78.5 µM (active) and inactive | -13.9% (inactive) | inactive
Clc1ccc(C(Cl)(Cl)Cl)cc1Cl | inactive | inactive | inactive | inactive |  | inactive | inactive | inactive | inactive | inactive |  |  | inactive |  | 30 µM (active) | inactive | inactive |  | 
